B1: ATACTTTA (ssRNA)
RNA 1: GAGUUCUACAGUCCGACGAUCCCAACAUACUUUACACCUGGAAUUCUCGGGUGCCAA
RNA 2: UGGAGUGUGACAAUGGUGUUUG
DNA 1: GATCGTCGGACTGTAGAACTC
DNA 2: TTGGCACCCGAGAATTCCA
modifications: constant regions annealed to DNA blockers; guide miR-122 5' phosphate
B2: ATATTTTA (ssRNA)
RNA 1: GAGUUCUACAGUCCGACGAUCCCAACAUAUUUUACACCUGGAAUUCUCGGGUGCCAA
RNA 2: UGGAGUGUGACAAUGGUGUUUG
DNA 1: GATCGTCGGACTGTAGAACTC
DNA 2: TTGGCACCCGAGAATTCCA
modifications: constant regions annealed to DNA blockers; guide miR-122 5' phosphate
B3: ATGCCTCA (ssRNA)
RNA 1: GAGUUCUACAGUCCGACGAUCCCAACAUGCCUCACACCUGGAAUUCUCGGGUGCCAA
RNA 2: UGGAGUGUGACAAUGGUGUUUG
DNA 1: GATCGTCGGACTGTAGAACTC
DNA 2: TTGGCACCCGAGAATTCCA
modifications: constant regions annealed to DNA blockers; guide miR-122 5' phosphate
B4: ACGTTTCA (ssRNA)
RNA 1: GAGUUCUACAGUCCGACGAUCCCAACACGUUUCACACCUGGAAUUCUCGGGUGCCAA
RNA 2: UGGAGUGUGACAAUGGUGUUUG
DNA 1: GATCGTCGGACTGTAGAACTC
DNA 2: TTGGCACCCGAGAATTCCA
modifications: constant regions annealed to DNA blockers; guide miR-122 5' phosphate
B5: ACATCCCG (ssRNA)
RNA 1: GAGUUCUACAGUCCGACGAUCCCAACACAUCCCGCACCUGGAAUUCUCGGGUGCCAA
RNA 2: UGGAGUGUGACAAUGGUGUUUG
DNA 1: GATCGTCGGACTGTAGAACTC
DNA 2: TTGGCACCCGAGAATTCCA
modifications: constant regions annealed to DNA blockers; guide miR-122 5' phosphate
B6: ACGCTCCA (ssRNA)
RNA 1: GAGUUCUACAGUCCGACGAUCCCAACACGCUCCACACCUGGAAUUCUCGGGUGCCAA
RNA 2: UGGAGUGUGACAAUGGUGUUUG
DNA 1: GATCGTCGGACTGTAGAACTC
DNA 2: TTGGCACCCGAGAATTCCA
modifications: constant regions annealed to DNA blockers; guide miR-122 5' phosphate
B7: ATGTTTCA (ssRNA)
RNA 1: GAGUUCUACAGUCCGACGAUCCCAACAUGUUUCACACCUGGAAUUCUCGGGUGCCAA
RNA 2: UGGAGUGUGACAAUGGUGUUUG
DNA 1: GATCGTCGGACTGTAGAACTC
DNA 2: TTGGCACCCGAGAATTCCA
modifications: constant regions annealed to DNA blockers; guide miR-122 5' phosphate
B8: GCGTCTCA (ssRNA)
RNA 1: GAGUUCUACAGUCCGACGAUCCCAACGCGUCUCACACCUGGAAUUCUCGGGUGCCAA
RNA 2: UGGAGUGUGACAAUGGUGUUUG
DNA 1: GATCGTCGGACTGTAGAACTC
DNA 2: TTGGCACCCGAGAATTCCA
modifications: constant regions annealed to DNA blockers; guide miR-122 5' phosphate
B9: GCACTCTG (ssRNA)
RNA 1: GAGUUCUACAGUCCGACGAUCCCAACGCACUCUGCACCUGGAAUUCUCGGGUGCCAA
RNA 2: UGGAGUGUGACAAUGGUGUUUG
DNA 1: GATCGTCGGACTGTAGAACTC
DNA 2: TTGGCACCCGAGAATTCCA
modifications: constant regions annealed to DNA blockers; guide miR-122 5' phosphate
B10: ACATCCTG (ssRNA)
RNA 1: GAGUUCUACAGUCCGACGAUCCCAACACAUCCUGCACCUGGAAUUCUCGGGUGCCAA
RNA 2: UGGAGUGUGACAAUGGUGUUUG
DNA 1: GATCGTCGGACTGTAGAACTC
DNA 2: TTGGCACCCGAGAATTCCA
modifications: constant regions annealed to DNA blockers; guide miR-122 5' phosphate
B11: GTATTTCA (ssRNA)
RNA 1: GAGUUCUACAGUCCGACGAUCCCAACGUAUUUCACACCUGGAAUUCUCGGGUGCCAA
RNA 2: UGGAGUGUGACAAUGGUGUUUG
DNA 1: GATCGTCGGACTGTAGAACTC
DNA 2: TTGGCACCCGAGAATTCCA
modifications: constant regions annealed to DNA blockers; guide miR-122 5' phosphate
B12: GTGCTCCG (ssRNA)
RNA 1: GAGUUCUACAGUCCGACGAUCCCAACGUGCUCCGCACCUGGAAUUCUCGGGUGCCAA
RNA 2: UGGAGUGUGACAAUGGUGUUUG
DNA 1: GATCGTCGGACTGTAGAACTC
DNA 2: TTGGCACCCGAGAATTCCA
modifications: constant regions annealed to DNA blockers; guide miR-122 5' phosphate
B13: GTATCCCA (ssRNA)
RNA 1: GAGUUCUACAGUCCGACGAUCCCAACGUAUCCCACACCUGGAAUUCUCGGGUGCCAA
RNA 2: UGGAGUGUGACAAUGGUGUUUG
DNA 1: GATCGTCGGACTGTAGAACTC
DNA 2: TTGGCACCCGAGAATTCCA
modifications: constant regions annealed to DNA blockers; guide miR-122 5' phosphate
B14: ATATTTCA (ssRNA)
RNA 1: GAGUUCUACAGUCCGACGAUCCCAACAUAUUUCACACCUGGAAUUCUCGGGUGCCAA
RNA 2: UGGAGUGUGACAAUGGUGUUUG
DNA 1: GATCGTCGGACTGTAGAACTC
DNA 2: TTGGCACCCGAGAATTCCA
modifications: constant regions annealed to DNA blockers; guide miR-122 5' phosphate
B15: ATGTTCCA (ssRNA)
RNA 1: GAGUUCUACAGUCCGACGAUCCCAACAUGUUCCACACCUGGAAUUCUCGGGUGCCAA
RNA 2: UGGAGUGUGACAAUGGUGUUUG
DNA 1: GATCGTCGGACTGTAGAACTC
DNA 2: TTGGCACCCGAGAATTCCA
modifications: constant regions annealed to DNA blockers; guide miR-122 5' phosphate
B16: GCACTTCA (ssRNA)
RNA 1: GAGUUCUACAGUCCGACGAUCCCAACGCACUUCACACCUGGAAUUCUCGGGUGCCAA
RNA 2: UGGAGUGUGACAAUGGUGUUUG
DNA 1: GATCGTCGGACTGTAGAACTC
DNA 2: TTGGCACCCGAGAATTCCA
modifications: constant regions annealed to DNA blockers; guide miR-122 5' phosphate
B17: GTATCTCA (ssRNA)
RNA 1: GAGUUCUACAGUCCGACGAUCCCAACGUAUCUCACACCUGGAAUUCUCGGGUGCCAA
RNA 2: UGGAGUGUGACAAUGGUGUUUG
DNA 1: GATCGTCGGACTGTAGAACTC
DNA 2: TTGGCACCCGAGAATTCCA
modifications: constant regions annealed to DNA blockers; guide miR-122 5' phosphate
B18: ATGCTTCA (ssRNA)
RNA 1: GAGUUCUACAGUCCGACGAUCCCAACAUGCUUCACACCUGGAAUUCUCGGGUGCCAA
RNA 2: UGGAGUGUGACAAUGGUGUUUG
DNA 1: GATCGTCGGACTGTAGAACTC
DNA 2: TTGGCACCCGAGAATTCCA
modifications: constant regions annealed to DNA blockers; guide miR-122 5' phosphate
B19: ACGCTCCG (ssRNA)
RNA 1: GAGUUCUACAGUCCGACGAUCCCAACACGCUCCGCACCUGGAAUUCUCGGGUGCCAA
RNA 2: UGGAGUGUGACAAUGGUGUUUG
DNA 1: GATCGTCGGACTGTAGAACTC
DNA 2: TTGGCACCCGAGAATTCCA
modifications: constant regions annealed to DNA blockers; guide miR-122 5' phosphate

These binders were tested against AGO2 WT (phosphosite mutant background) (Homo sapiens, UniProt Q9UKV8 1-859, S387D;S824A;S828D;S831D;S834A) (assay: RNA Bind-n-Seq (nitrocellulose filter binding and sequencing); miR-122 guide loaded in AGO2; 60 min incubation; 30 mM Tris pH 8.0, 100 mM potassium acetate, 2 mM magnesium acetate, 0.5 mM TCEP, 0.005% NP-40, 0.01 mg/ml yeast tRNA; 3 nM AGO2-miR-122, 100 nM RNA library; 60; high values mean tight binding). Conditions: protein: recombinant; tags: His6 (N-terminal, pFastBac HTA).
In short: (§1)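 His-tagged AGO2 was expressed in Sf9 insect cells by baculovirus, loaded with a synthetic guide RNA, and purified by Ni-NTA and a biotinylated capture oligo. Bound RNA was extracted, reverse-transcribed, barcode-amplified and Illumina-sequenced. Fold enrichment is each sequence's read fraction divided by its input-library read fraction.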

Chain of AGO2 WT (phosphosite mutant background) (Q9UKV8 whole entry S387D/S824A/S828D/S831D/S834A): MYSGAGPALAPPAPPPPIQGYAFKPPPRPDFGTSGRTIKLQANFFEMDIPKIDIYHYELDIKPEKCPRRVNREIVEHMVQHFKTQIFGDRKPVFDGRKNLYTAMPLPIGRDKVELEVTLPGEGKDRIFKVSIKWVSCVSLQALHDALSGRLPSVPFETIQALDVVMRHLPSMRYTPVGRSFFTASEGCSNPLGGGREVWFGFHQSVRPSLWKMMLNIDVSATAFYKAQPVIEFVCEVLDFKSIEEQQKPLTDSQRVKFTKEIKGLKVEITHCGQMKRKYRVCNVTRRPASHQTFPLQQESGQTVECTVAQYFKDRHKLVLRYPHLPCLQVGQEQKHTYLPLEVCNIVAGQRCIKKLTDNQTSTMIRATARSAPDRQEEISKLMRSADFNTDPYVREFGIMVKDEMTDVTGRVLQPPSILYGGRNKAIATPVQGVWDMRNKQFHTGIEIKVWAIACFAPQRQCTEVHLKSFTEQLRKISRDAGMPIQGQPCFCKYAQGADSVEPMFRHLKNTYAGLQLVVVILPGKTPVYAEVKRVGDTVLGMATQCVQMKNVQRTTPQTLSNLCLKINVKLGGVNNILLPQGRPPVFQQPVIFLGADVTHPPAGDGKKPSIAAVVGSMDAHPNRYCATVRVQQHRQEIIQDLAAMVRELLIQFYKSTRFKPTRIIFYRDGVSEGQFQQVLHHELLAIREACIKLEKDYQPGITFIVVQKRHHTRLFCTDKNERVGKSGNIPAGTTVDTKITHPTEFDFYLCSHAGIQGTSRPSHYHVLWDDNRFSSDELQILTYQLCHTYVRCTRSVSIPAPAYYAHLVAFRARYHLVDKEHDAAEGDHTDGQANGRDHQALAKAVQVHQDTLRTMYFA

| Binder | binding signal |
| --- | --- |
| B1 | 0.121 fold enrichment over input |
| B2 | 0.127 fold enrichment over input |
| B3 | 0.127 fold enrichment over input |
| B4 | 0.146 fold enrichment over input |
| B5 | 0.128 fold enrichment over input |
| B6 | 5.29 fold enrichment over input |
| B7 | 0.125 fold enrichment over input |
| B8 | 0.14 fold enrichment over input |
| B9 | 0.143 fold enrichment over input |
| B10 | 0.144 fold enrichment over input |
| B11 | 0.136 fold enrichment over input |
| B12 | 0.149 fold enrichment over input |
| B13 | 0.162 fold enrichment over input |
| B14 | 0.141 fold enrichment over input |
| B15 | 0.148 fold enrichment over input |
| B16 | 0.149 fold enrichment over input |
| B17 | 0.141 fold enrichment over input |
| B18 | 0.135 fold enrichment over input |
| B19 | 3.15 fold enrichment over input |

The binders below were run against AGO2 L192P (Homo sapiens, UniProt Q9UKV8 1-859, L192P;S387D;S824A;S828D;S831D;S834A) in the same assay as above. Conditions: protein: recombinant; tags: His6 (N-terminal, pFastBac HTA).
In short: as §1

Chain of AGO2 L192P (Q9UKV8 whole entry L192P/S387D/S824A/S828D/S831D/S834A): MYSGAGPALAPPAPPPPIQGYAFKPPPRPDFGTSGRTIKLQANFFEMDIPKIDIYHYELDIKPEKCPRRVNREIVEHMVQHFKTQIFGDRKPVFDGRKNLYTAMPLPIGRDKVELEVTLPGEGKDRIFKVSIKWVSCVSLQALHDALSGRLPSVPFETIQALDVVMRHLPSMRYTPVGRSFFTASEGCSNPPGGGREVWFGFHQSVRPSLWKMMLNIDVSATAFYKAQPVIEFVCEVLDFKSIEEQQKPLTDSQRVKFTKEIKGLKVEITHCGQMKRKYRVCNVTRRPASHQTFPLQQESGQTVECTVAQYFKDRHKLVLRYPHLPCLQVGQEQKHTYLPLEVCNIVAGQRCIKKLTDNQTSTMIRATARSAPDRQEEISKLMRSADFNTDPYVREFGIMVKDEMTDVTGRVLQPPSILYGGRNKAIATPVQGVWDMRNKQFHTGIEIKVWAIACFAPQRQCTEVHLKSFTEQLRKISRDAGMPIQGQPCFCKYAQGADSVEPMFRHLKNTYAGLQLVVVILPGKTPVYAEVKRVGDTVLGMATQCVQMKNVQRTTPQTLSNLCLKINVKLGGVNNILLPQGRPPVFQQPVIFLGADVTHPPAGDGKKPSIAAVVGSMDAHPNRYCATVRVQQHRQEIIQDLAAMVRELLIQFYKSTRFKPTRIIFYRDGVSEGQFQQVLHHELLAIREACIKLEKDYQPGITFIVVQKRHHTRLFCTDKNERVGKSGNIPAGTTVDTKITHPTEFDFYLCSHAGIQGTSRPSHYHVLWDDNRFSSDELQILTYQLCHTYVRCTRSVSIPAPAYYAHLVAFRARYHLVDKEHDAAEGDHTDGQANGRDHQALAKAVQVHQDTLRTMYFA

| Binder | binding signal |
| --- | --- |
| B1 | 0.536 fold enrichment over input |
| B2 | 0.509 fold enrichment over input |
| B3 | 0.547 fold enrichment over input |
| B4 | 0.656 fold enrichment over input |
| B5 | 0.38 fold enrichment over input |
| B6 | 12.3 fold enrichment over input |
| B7 | 0.54 fold enrichment over input |
| B8 | 0.529 fold enrichment over input |
| B9 | 0.491 fold enrichment over input |
| B10 | 0.376 fold enrichment over input |
| B11 | 0.545 fold enrichment over input |
| B12 | 0.546 fold enrichment over input |
| B13 | 0.517 fold enrichment over input |
| B14 | 0.626 fold enrichment over input |
| B15 | 0.552 fold enrichment over input |
| B16 | 0.575 fold enrichment over input |
| B17 | 0.597 fold enrichment over input |
| B18 | 0.573 fold enrichment over input |
| B19 | 10.8 fold enrichment over input |

Each binder was assayed against AGO2 A367P (Homo sapiens, UniProt Q9UKV8 1-859, A367P;S387D;S824A;S828D;S831D;S834A) in the same assay as above. Conditions: protein: recombinant; tags: His6 (N-terminal, pFastBac HTA).
In short: as §1

Chain of AGO2 A367P (Q9UKV8 whole entry A367P/S387D/S824A/S828D/S831D/S834A): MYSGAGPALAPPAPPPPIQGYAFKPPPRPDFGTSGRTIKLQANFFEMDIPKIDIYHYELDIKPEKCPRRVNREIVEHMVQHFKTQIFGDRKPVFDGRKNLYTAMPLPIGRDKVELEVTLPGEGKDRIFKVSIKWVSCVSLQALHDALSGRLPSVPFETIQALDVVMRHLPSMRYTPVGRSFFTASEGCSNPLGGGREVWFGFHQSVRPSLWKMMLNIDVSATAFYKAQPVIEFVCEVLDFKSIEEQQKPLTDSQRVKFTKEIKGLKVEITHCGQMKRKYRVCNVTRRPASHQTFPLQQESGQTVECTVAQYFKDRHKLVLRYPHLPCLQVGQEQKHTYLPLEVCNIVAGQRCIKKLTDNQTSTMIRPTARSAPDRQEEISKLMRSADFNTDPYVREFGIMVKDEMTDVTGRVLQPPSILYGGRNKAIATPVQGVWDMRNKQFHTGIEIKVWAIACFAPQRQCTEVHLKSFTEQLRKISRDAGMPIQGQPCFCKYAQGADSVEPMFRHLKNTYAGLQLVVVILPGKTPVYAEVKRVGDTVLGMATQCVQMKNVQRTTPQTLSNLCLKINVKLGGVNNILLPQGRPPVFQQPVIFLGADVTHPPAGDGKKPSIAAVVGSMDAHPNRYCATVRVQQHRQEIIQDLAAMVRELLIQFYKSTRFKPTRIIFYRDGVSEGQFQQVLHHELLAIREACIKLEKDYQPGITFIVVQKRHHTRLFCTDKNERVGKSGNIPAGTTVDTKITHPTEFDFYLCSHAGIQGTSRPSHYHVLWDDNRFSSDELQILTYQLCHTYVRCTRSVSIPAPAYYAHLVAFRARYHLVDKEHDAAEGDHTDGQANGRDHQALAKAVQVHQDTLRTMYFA

| Binder | binding signal |
| --- | --- |
| B1 | 0.174 fold enrichment over input |
| B2 | 0.189 fold enrichment over input |
| B3 | 0.307 fold enrichment over input |
| B4 | 0.363 fold enrichment over input |
| B5 | 0.158 fold enrichment over input |
| B6 | 13.1 fold enrichment over input |
| B7 | 0.311 fold enrichment over input |
| B8 | 0.271 fold enrichment over input |
| B9 | 0.33 fold enrichment over input |
| B10 | 0.171 fold enrichment over input |
| B11 | 0.337 fold enrichment over input |
| B12 | 0.535 fold enrichment over input |
| B13 | 0.408 fold enrichment over input |
| B14 | 0.373 fold enrichment over input |
| B15 | 0.299 fold enrichment over input |
| B16 | 0.348 fold enrichment over input |
| B17 | 0.455 fold enrichment over input |
| B18 | 0.309 fold enrichment over input |
| B19 | 14 fold enrichment over input |

What follows are binders tested against AGO2 T357M (Homo sapiens, UniProt Q9UKV8 1-859, T357M;S387D;S824A;S828D;S831D;S834A) in the same assay as above. Conditions: protein: recombinant; tags: His6 (N-terminal, pFastBac HTA).
In short: as §1

Chain of AGO2 T357M (Q9UKV8 whole entry T357M/S387D/S824A/S828D/S831D/S834A): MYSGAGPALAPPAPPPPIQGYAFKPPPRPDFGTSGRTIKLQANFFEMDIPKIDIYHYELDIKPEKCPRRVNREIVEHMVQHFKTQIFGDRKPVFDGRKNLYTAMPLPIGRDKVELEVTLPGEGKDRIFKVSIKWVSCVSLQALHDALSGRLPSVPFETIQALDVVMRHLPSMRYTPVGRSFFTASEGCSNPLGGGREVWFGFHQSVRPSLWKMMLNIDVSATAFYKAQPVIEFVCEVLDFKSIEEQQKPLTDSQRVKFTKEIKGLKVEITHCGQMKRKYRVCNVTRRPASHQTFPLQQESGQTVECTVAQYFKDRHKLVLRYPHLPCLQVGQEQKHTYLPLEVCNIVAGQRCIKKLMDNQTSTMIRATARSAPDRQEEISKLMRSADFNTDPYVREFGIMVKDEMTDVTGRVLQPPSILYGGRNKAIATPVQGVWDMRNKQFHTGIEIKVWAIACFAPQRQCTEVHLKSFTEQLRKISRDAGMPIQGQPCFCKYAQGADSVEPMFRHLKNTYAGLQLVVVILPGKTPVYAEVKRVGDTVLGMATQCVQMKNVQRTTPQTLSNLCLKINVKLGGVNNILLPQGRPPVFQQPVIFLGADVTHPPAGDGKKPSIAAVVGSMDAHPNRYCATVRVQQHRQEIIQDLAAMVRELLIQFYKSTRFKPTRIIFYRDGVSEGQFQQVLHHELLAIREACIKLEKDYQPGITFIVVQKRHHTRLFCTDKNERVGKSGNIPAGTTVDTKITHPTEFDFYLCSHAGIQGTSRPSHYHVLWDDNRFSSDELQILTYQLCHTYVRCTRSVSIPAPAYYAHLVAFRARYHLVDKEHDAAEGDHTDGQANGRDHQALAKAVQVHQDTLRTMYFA

| Binder | binding signal |
| --- | --- |
| B1 | 0.643 fold enrichment over input |
| B2 | 0.697 fold enrichment over input |
| B3 | 0.637 fold enrichment over input |
| B4 | 0.572 fold enrichment over input |
| B5 | 0.471 fold enrichment over input |
| B6 | 2.94 fold enrichment over input |
| B7 | 0.58 fold enrichment over input |
| B8 | 0.646 fold enrichment over input |
| B9 | 0.457 fold enrichment over input |
| B10 | 0.475 fold enrichment over input |
| B11 | 0.647 fold enrichment over input |
| B12 | 0.617 fold enrichment over input |
| B13 | 0.614 fold enrichment over input |
| B14 | 0.697 fold enrichment over input |
| B15 | 0.682 fold enrichment over input |
| B16 | 0.655 fold enrichment over input |
| B17 | 0.579 fold enrichment over input |
| B18 | 0.582 fold enrichment over input |
| B19 | 1.98 fold enrichment over input |

What follows are binders tested against AGO2 F182del (Homo sapiens, UniProt Q9UKV8 1-859, S387D;S824A;S828D;S831D;S834A;del182-182) in the same assay as above. Conditions: protein: recombinant; tags: His6 (N-terminal, pFastBac HTA).
In short: as §1

Chain of AGO2 F182del (Q9UKV8 other isoform, or with tags, fused parts or gaps S387D;S824A;S828D;S831D;S834A;del182-182): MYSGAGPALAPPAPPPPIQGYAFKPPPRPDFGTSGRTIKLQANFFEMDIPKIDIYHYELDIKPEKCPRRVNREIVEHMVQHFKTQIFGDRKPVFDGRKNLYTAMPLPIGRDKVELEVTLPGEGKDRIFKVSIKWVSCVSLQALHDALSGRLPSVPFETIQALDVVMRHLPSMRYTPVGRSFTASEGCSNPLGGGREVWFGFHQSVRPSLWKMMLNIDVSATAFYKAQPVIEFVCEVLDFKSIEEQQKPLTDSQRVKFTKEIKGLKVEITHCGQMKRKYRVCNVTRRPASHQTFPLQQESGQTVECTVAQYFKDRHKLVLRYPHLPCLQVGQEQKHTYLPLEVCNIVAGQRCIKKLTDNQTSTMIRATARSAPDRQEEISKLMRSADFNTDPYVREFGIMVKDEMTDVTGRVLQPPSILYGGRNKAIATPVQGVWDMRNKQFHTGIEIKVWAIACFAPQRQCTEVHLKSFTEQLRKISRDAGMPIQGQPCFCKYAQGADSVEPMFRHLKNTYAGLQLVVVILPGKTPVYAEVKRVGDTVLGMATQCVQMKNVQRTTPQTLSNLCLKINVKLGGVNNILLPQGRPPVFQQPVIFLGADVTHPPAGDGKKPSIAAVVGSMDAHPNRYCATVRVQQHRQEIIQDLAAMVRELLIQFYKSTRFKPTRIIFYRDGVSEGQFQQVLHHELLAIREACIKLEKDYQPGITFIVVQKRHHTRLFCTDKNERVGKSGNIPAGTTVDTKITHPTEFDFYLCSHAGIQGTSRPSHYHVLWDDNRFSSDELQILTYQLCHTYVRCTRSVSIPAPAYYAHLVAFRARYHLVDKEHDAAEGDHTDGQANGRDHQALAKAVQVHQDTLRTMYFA

| Binder | binding signal |
| --- | --- |
| B3 | 0.9 fold enrichment over input |
| B4 | 1.44 fold enrichment over input |
| B5 | 0.144 fold enrichment over input |
| B6 | 16.9 fold enrichment over input |
| B7 | 0.814 fold enrichment over input |
| B8 | 0.747 fold enrichment over input |
| B9 | 0.887 fold enrichment over input |
| B10 | 0.153 fold enrichment over input |
| B11 | 0.805 fold enrichment over input |
| B12 | 0.426 fold enrichment over input |
| B13 | 0.832 fold enrichment over input |
| B14 | 1.09 fold enrichment over input |
| B15 | 0.701 fold enrichment over input |
| B16 | 0.82 fold enrichment over input |
| B17 | 1.35 fold enrichment over input |
| B18 | 0.842 fold enrichment over input |
| B19 | 15.2 fold enrichment over input |
